In the library only some 4.6% were active in any assay of this set; here they are far more common.
Peg3 prom inh: reduces Peg3 promoter-driven luciferase expression in HeLa; HeLa PEG-Prom luciferase reporter, luminescence, overnight; inhibition, % at 20 µM; actives 1.7% (n = 360,000);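 active = inhibition of at least 50% at 20 µM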
KKLEB cytotox: CF airway cell cytotoxicity counter-screen; actives 0.36% (n = 360,000); activity change (cytotoxicity), % at 5 µM; KKLEB CF airway cells viability, ATPlite luminescence, overnight; stronger effect = lower value; cells stimulated with P. aeruginosa culture filtrate; AID 602141;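 active = corrected activity change at or below -50% at 5 µM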
Mdm2-MdmX inh: disrupts the human Mdm2-MdmX interaction. actives 3% (n = 330,000). SaOS-2 split-luciferase Mdm2/MdmX complementation, luminescence. O15151+Q00987. inhibition, % at 8 µM;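 active = inhibition of at least 50% at 8 µM in the primary screen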
ABHD5 PLIN5 PPI: blocks binding of human ABHD5 to perilipin-5. inhibition, % at 4 µM. Split G. princeps luciferase complementation, luminescence, 4 h. AID 602281. Q00G26+Q8WTS1. actives 0.78% (n = 360,000);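 active = inhibition above the mean inhibition across every tested compound plus 3 SD, cut at about 22% in these data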;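 note: 0% = DMSO only wells and the 100% control is not disclosed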
Target sequence (Q00G26 whole entry, looked up): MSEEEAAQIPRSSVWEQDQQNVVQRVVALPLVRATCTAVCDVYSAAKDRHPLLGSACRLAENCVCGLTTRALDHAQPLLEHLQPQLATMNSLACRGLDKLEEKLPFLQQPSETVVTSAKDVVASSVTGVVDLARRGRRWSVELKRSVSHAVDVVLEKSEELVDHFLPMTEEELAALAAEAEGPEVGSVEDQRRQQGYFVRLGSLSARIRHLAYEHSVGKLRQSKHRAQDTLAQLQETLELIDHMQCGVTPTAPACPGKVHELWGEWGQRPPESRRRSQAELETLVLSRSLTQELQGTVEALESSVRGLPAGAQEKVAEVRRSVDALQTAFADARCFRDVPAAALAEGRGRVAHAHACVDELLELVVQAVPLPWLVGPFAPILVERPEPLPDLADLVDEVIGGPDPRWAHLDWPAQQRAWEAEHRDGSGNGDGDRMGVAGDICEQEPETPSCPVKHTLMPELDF
Target sequence (Q8WTS1 whole entry, looked up): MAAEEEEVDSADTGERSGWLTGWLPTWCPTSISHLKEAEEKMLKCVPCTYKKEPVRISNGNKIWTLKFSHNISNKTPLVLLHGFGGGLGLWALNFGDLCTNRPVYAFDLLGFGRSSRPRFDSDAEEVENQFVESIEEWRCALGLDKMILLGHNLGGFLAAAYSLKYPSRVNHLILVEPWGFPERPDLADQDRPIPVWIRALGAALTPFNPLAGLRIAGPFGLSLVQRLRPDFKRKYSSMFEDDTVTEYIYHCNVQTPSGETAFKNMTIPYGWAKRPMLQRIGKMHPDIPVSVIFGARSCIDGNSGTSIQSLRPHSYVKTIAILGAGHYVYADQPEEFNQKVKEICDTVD
HIF-2a block: blocks HIF-2a reporter activity. actives 0.72% (n = 360,000). 786-0 RCC cells HIF-2a reporter, luciferase luminescence, overnight. inhibition, % at 18.8 µM;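 active = inhibition of the luminescence signal of 40% or more relative to plate controls, in a single-dose primary screen at 18.75 µM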
CF NFkB block: inhibitors of cystic fibrosis induced NF-kB | inhibition, % at 5 µM | KKLEB NF-kB-GFP reporter, PAF-induced, GFP fluorescence overnight | AID 588850 | actives 0.86% (n = 360,000);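 active = at least 50% inhibition at 5 µM, scaled per plate between neutral and stimulator controls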;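 note: PAF is a Pseudomonas aeruginosa culture filtrate used as stimulus; plate controls were PAF-stimulated DMSO wells for no effect and unstimulated DMSO wells for full effect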
Mdm2 MdmX conf: human Mdm2/MdmX binding inhibition, confirmed; inhibition, % at 8 µM; AID 489028; shares compounds with Mdm2-MdmX inh; luminescent assay; actives 55% (n = 10,000); in the data active = inhibition above about 40%
Full FLuc ctr: full-length luciferase inhibition in Mdm2/MdmX counter-screen. actives 77% (n = 6,200). inhibition, % at 8 µM. shares compounds with Mdm2-MdmX inh. SaOS-2 full-length luciferase counterscreen, luminescence;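 active = mean inhibition at 8 µM reaching about 37%, which flags the compound as non-specific, limit read from the data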;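 note: p53-null SaOS-2 cells with luciferase driven by a doxycycline-inducible promoter; compound on cells about two nights before reading with doxycycline added after day one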
* hit, by the source's call.

Results for O=C(CNC(=O)C1COc2ccccc2O1)N/N=C/c1ccc(O)cc1O (configuration not stated) ?
Peg3 prom inh: 33.1; KKLEB cytotox: 11.6; Mdm2-MdmX inh: 50.5*; ABHD5 PLIN5 PPI: -6.8; HIF-2a block: 8.7; CF NFkB block: 7.1; Mdm2 MdmX conf: 38.1; Full FLuc ctr: 70.5*

Results for COc1ccc(-c2oc3cccnc3c2/C=C/c2ccc(OC)c(OC)c2)cc1 ?
Peg3 prom inh: -103.5; KKLEB cytotox: -3.3; Mdm2-MdmX inh: 9.7; ABHD5 PLIN5 PPI: 4.0; HIF-2a block: -123.7; CF NFkB block: -21.4

Results for O=c1[nH]c2ccc(Cl)cc2c(-c2ccccc2)c1SC(=S)N1CCCCC1 ?
Peg3 prom inh: 26.9; KKLEB cytotox: -9.2; Mdm2-MdmX inh: 60.7*; ABHD5 PLIN5 PPI: -12.7; HIF-2a block: 29.5; CF NFkB block: 18.9; Mdm2 MdmX conf: 44.2*; Full FLuc ctr: 56.6*

How did COc1ccc(NC(=O)c2ccc(-c3ccc([N+](=O)[O-])cc3)o2)cc1 do in these assays?
Peg3 prom inh: -13.4; KKLEB cytotox: -3.3; Mdm2-MdmX inh: 9.5; ABHD5 PLIN5 PPI: 1.8; HIF-2a block: -24.1; CF NFkB block: -20.9

What do the screens show for `CCC(=O)N1N=C(c2cccs2)CC1c1ccc(OC)cc1` (configuration not stated)?
Peg3 prom inh: -28.3; KKLEB cytotox: 1.7; Mdm2-MdmX inh: -11.9; ABHD5 PLIN5 PPI: -0.1; HIF-2a block: -37.9; CF NFkB block: -4.1

Results for COc1ccc(N2CC(O)=C(c3nc(-c4ccc(Br)cc4)cs3)C2=N)cc1 ?
Peg3 prom inh: 26.1; KKLEB cytotox: 10.1; Mdm2-MdmX inh: 71.4*; ABHD5 PLIN5 PPI: 8.4; HIF-2a block: 3.0; CF NFkB block: 0.0; Mdm2 MdmX conf: 54.0*; Full FLuc ctr: 75.2*

Results for CC(=O)n1c(=O)oc2ccccc21 ?
Peg3 prom inh: -2.5; KKLEB cytotox: -5.2; Mdm2-MdmX inh: -16.3; ABHD5 PLIN5 PPI: -8.3; HIF-2a block: 10.3; CF NFkB block: -14.7

Results for O=C(NCCCN1CCCC1)c1ccc2c(c1)N(Cc1cccc(Cl)c1)C(=O)c1ccccc1S2=O (configuration not stated) ?
Peg3 prom inh: 39.6; KKLEB cytotox: -3.7; Mdm2-MdmX inh: 53.1*; ABHD5 PLIN5 PPI: 14.0; HIF-2a block: 19.6; CF NFkB block: 15.4; Mdm2 MdmX conf: 14.0

What do the screens show for `CC(=O)Nc1ccc(N=Cc2c(O)c(C(=O)Nc3ccccc3)cc3ccccc23)cc1`?
Mdm2-MdmX inh: 77.9*; Mdm2 MdmX conf: 36.8; Full FLuc ctr: 103.5*

What do the screens show for `CCCCNC(=O)c1nc(C2CCN(S(=O)(=O)c3ccc(F)c(F)c3)CC2)oc1-c1ccccc1`?
Peg3 prom inh: -1.1; KKLEB cytotox: 7.8; ABHD5 PLIN5 PPI: 6.8; HIF-2a block: -0.9; CF NFkB block: -8.3

How did COc1ccc(S(=O)(=O)N(C)C[C@@H]2OCc3cn(nn3)CCCC(=O)N([C@H](C)CO)C[C@H]2C)cc1 do in these assays?
Peg3 prom inh: 17.9; KKLEB cytotox: 1.4; ABHD5 PLIN5 PPI: 8.2; HIF-2a block: -4.6; CF NFkB block: -4.9

How did Cc1ccsc1C(=O)OCC(=O)NCc1cccs1 do in these assays?
Peg3 prom inh: -127.2; KKLEB cytotox: 5.9; ABHD5 PLIN5 PPI: 1.7; HIF-2a block: -143.4; CF NFkB block: -17.2

How did CCOc1ccc(C(CC(=O)O)NC(=O)C(c2ccccc2)c2ccccc2)cc1OC (configuration not stated) do in these assays?
Peg3 prom inh: -25.1; KKLEB cytotox: 13.1; Mdm2-MdmX inh: -11.4; ABHD5 PLIN5 PPI: -6.6; HIF-2a block: 1.7; CF NFkB block: 17.2

What do the screens show for `COc1ccc(OC)c(Nc2c3ccccc3nc3ccccc23)c1`?
Peg3 prom inh: 29.3; KKLEB cytotox: -11.2; Mdm2-MdmX inh: 73.4*; ABHD5 PLIN5 PPI: -11.2; HIF-2a block: 14.0; CF NFkB block: -13.0; Mdm2 MdmX conf: 65.0*; Full FLuc ctr: 60.2*

What do the screens show for `COc1cccc(C(c2nnnn2C(C)(C)C)N2CCN(C/C=C/c3ccccc3)CC2)c1OC` (configuration not stated)?
Peg3 prom inh: -3.3; KKLEB cytotox: -3.4; ABHD5 PLIN5 PPI: -0.1; HIF-2a block: 0.9; CF NFkB block: 6.2

How did CCCc1nc2ccccc2c(C(=O)OCC(=O)Nc2ccc(S(=O)(=O)N3CCOCC3)cc2)c1CC do in these assays?
Peg3 prom inh: 33.9; KKLEB cytotox: 4.8; Mdm2-MdmX inh: 37.5; ABHD5 PLIN5 PPI: -9.2; HIF-2a block: 1.9; CF NFkB block: 12.8

How did C=CCc1cccc(/C=N/NC(=O)CCC(=O)Nc2ccc(C)cc2)c1O do in these assays?
Peg3 prom inh: 30.8; KKLEB cytotox: -13.1; Mdm2-MdmX inh: 65.1*; ABHD5 PLIN5 PPI: 0.4; HIF-2a block: 16.1; CF NFkB block: 15.4; Mdm2 MdmX conf: 65.2*; Full FLuc ctr: 52.2*

What do the screens show for `COc1ccc(C(=O)Nc2ccc(/C(C)=N/NC(=O)c3ccccc3O)cc2)cc1OC`?
Peg3 prom inh: -20.3; KKLEB cytotox: -4.6; Mdm2-MdmX inh: 5.6; ABHD5 PLIN5 PPI: -1.6; HIF-2a block: -12.6; CF NFkB block: -5.2

How did Cc1cc(F)ccc1S(=O)(=O)Nc1ccccc1C(=O)Nc1ncn[nH]1 do in these assays?
Peg3 prom inh: 28.8; KKLEB cytotox: 6.0; Mdm2-MdmX inh: 10.1; ABHD5 PLIN5 PPI: -9.2; HIF-2a block: 16.4; CF NFkB block: -1.3

What do the screens show for `Nc1nc(N)c2c(ccc3nccc32)[nH]1`?
Peg3 prom inh: 43.7; KKLEB cytotox: 5.8; Mdm2-MdmX inh: 50.5*; ABHD5 PLIN5 PPI: 0.9; HIF-2a block: 15.7; CF NFkB block: -34.0; Mdm2 MdmX conf: 38.0

Results for Cc1cc(NC2CCCC2)n2ncc(-c3ccccc3)c2n1 ?
Peg3 prom inh: -64.7; KKLEB cytotox: -42.1; Mdm2-MdmX inh: 84.0*; ABHD5 PLIN5 PPI: -4.4; HIF-2a block: -20.7; CF NFkB block: 8.4; Mdm2 MdmX conf: 82.2*; Full FLuc ctr: 181.4*

Results for CCOc1ccc(N(C(=O)CNC(=O)c2cccs2)C(C(=O)NCC2CCCO2)c2ccc(OC)c(OC)c2)cc1 (configuration not stated) ?
Peg3 prom inh: -3.4; KKLEB cytotox: -8.5; Mdm2-MdmX inh: -31.6; ABHD5 PLIN5 PPI: -2.2; HIF-2a block: 19.1; CF NFkB block: 1.5

How did O=C(C1=C[C@H](C2CCCCC2)C[C@H](OCc2ccc(CO)cc2)O1)N1CCN(Cc2ccc3c(c2)OCO3)CC1 do in these assays?
Peg3 prom inh: -15.3; KKLEB cytotox: 6.4; Mdm2-MdmX inh: 52.0*; ABHD5 PLIN5 PPI: 6.7; HIF-2a block: -10.0; CF NFkB block: -38.3; Mdm2 MdmX conf: 24.1

Results for CCn1nc(C(=O)NNC(=O)CCOc2cc(C)ccc2C)c2ccccc2c1=O ?
Peg3 prom inh: 18.3; KKLEB cytotox: 9.5; Mdm2-MdmX inh: 0.6; ABHD5 PLIN5 PPI: 0.7; HIF-2a block: 21.0; CF NFkB block: -27.2

How did CC1(C(=O)NCC2CCOCC2)Cc2c(-c3cccc(C(F)(F)F)c3)ccnc2O1 (configuration not stated) do in these assays?
Peg3 prom inh: 10.4; KKLEB cytotox: -25.4; ABHD5 PLIN5 PPI: -0.8; HIF-2a block: 11.8; CF NFkB block: 15.7

Screening results from PubChem.
